Laboratory results from PubChem BioAssay (NCI).
Compounds without any hit were thinned out: in the full panel of roughly 83,000, 20% have a hit.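 96-well plates, one dose, 48 hours. Percent growth reported; active if below 10.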 Active and inactive are the calls of the source.

Experiments:
Assay in all cases: NCI-60 one-dose screen, 48 h (100 = growth as untreated, 0 = no growth, -100 = all killed)
Settings in all cases: 10 µM unless noted
SR leukemia = test system: SR leukemia
RPMI-8226 leukemia = test system: RPMI-8226 leukemia
OVCAR-8 ovarian = test system: OVCAR-8 ovarian
OVCAR-5 ovarian = test system: OVCAR-5 ovarian
OVCAR-4 ovarian = test system: OVCAR-4 ovarian
IGROV1 ovarian = test system: IGROV1 ovarian
OVCAR-3 ovarian = test system: OVCAR-3 ovarian
HS 578T breast = test system: HS 578T breast
T-47D breast = test system: T-47D breast
BT-549 breast = test system: BT-549 breast
MDA-MB-435 melanoma = test system: MDA-MB-435 melanoma
SW-620 colon = test system: SW-620 colon
MCF7 breast = test system: MCF7 breast
HCT-116 colon = test system: HCT-116 colon
HCC-2998 colon = test system: HCC-2998 colon
KM12 colon = test system: KM12 colon
NCI/ADR-RES ovarian = test system: NCI/ADR-RES ovarian
SK-OV-3 ovarian = test system: SK-OV-3 ovarian

Measured: growth

CCC1N=C(N)N=C(N)N1c1ccc(Cl)cc1 (stereo not drawn)
inactive: SR leukemia 88.9% | RPMI-8226 leukemia 87.5% | OVCAR-8 ovarian 74.4% | OVCAR-5 ovarian 119% | OVCAR-4 ovarian 103% | IGROV1 ovarian 66.6% | OVCAR-3 ovarian 104% | HS 578T breast 97% | T-47D breast 95.7% | BT-549 breast 100% | MDA-MB-435 melanoma 79.5% | SW-620 colon 72.3% | MCF7 breast 91.3% | HCT-116 colon 61.1% | HCC-2998 colon 95.4% | KM12 colon 97.4%

O=C(N/N=C/c1ccc([N+](=O)[O-])cc1)c1ccccc1Nc1ccnc(C(F)(F)F)c1
inactive: SR leukemia 99.6% | RPMI-8226 leukemia 11.2% | OVCAR-8 ovarian 86.8% | OVCAR-5 ovarian 75.7% | OVCAR-4 ovarian 61.1% | IGROV1 ovarian 75.3% | OVCAR-3 ovarian 91.5% | NCI/ADR-RES ovarian 71.9% | T-47D breast 47.2% | BT-549 breast 87.4% | MDA-MB-435 melanoma 90.2% | MCF7 breast 95% | HCT-116 colon 76.8% | KM12 colon 87.1%
active: HS 578T breast -27.6% | SW-620 colon -44.6%

CCNC(=O)c1ccc2c(c1)nc(-c1ccc(Cl)cc1)n2-c1cc(C(C)(C)C)[nH]n1
active: SR leukemia -11.8% | NCI/ADR-RES ovarian 9.67% | MDA-MB-435 melanoma -20.6%
inactive: RPMI-8226 leukemia 76.5% | OVCAR-8 ovarian 77.1% | OVCAR-5 ovarian 63.9% | SK-OV-3 ovarian 26.9% | IGROV1 ovarian 47.7% | OVCAR-3 ovarian 21.5% | HS 578T breast 59.7% | T-47D breast 51.7% | BT-549 breast 41.8% | SW-620 colon 42.7% | MCF7 breast 14.7% | HCT-116 colon 15.3% | HCC-2998 colon 63.4% | KM12 colon 38.9%

C[C@H](NC(=O)c1snnc1C1CC1)c1c(F)cccc1Cl
inactive: SR leukemia 149% | RPMI-8226 leukemia 130% | OVCAR-8 ovarian 104% | OVCAR-5 ovarian 115% | OVCAR-4 ovarian 110% | IGROV1 ovarian 113% | OVCAR-3 ovarian 114% | HS 578T breast 100% | NCI/ADR-RES ovarian 97.8% | BT-549 breast 139% | MDA-MB-435 melanoma 106% | SW-620 colon 106% | MCF7 breast 98.7% | HCT-116 colon 122% | HCC-2998 colon 95.7% | KM12 colon 114%

CCN(CC)c1ccc(/C=N/N=C(N)N)cc1
inactive: SR leukemia 27.6% | OVCAR-8 ovarian 62.6% | OVCAR-5 ovarian 79.8% | SK-OV-3 ovarian 37.6% | IGROV1 ovarian 63.3% | HS 578T breast 55.3% | NCI/ADR-RES ovarian 93% | T-47D breast 63.4% | BT-549 breast 51.5% | SW-620 colon 19.3% | MCF7 breast 15.4% | HCT-116 colon 32.5% | HCC-2998 colon 85.5% | KM12 colon 25.2%
active: RPMI-8226 leukemia 3.74% | OVCAR-3 ovarian 4.63% | MDA-MB-435 melanoma -23%

CC(C)C/C=C/C=C/C(=O)N[C@@H](CC(N)=O)C(=O)N[C@@H]1C(=O)N[C@H](c2ccc(O)cc2)C(=O)N[C@H](CCCN)C(=O)N[C@H]([C@@H](C)O)C(=O)N[C@H](c2ccc(O)cc2)C(=O)N[C@H](c2ccc(O)cc2)C(=O)N[C@H]([C@H](C)O)C(=O)N[C@H](Cc2ccccc2)C(=O)N[C@H](CCCN)C(=O)N[C@H](c2ccc(O[C@H]3O[C@@H](CO)[C@@H](O)[C@@H](O)[C@H]3O[C@@H]3O[C@H](CO)[C@H](O)[C@H](O)[C@@H]3O)cc2)C(=O)N[C@H]([C@H](C)O)C(=O)N[C@H](c2ccc(O)cc2)C(=O)NCC(=O)N[C@H](CC(C)C)C(=O)N[C@H](C)C(=O)N[C@H](c2ccc(O)c(Cl)c2)C(=O)O[C@@H]1C(N)=O
active: BT-549 breast -2.76%
inactive: SR leukemia 33.1% | RPMI-8226 leukemia 109% | OVCAR-8 ovarian 63.9% | OVCAR-5 ovarian 36.2% | OVCAR-4 ovarian 117% | IGROV1 ovarian 96.6% | OVCAR-3 ovarian 117% | HS 578T breast 67.3% | NCI/ADR-RES ovarian 96.9% | MDA-MB-435 melanoma 57.2% | SW-620 colon 96.3% | MCF7 breast 54.9% | HCT-116 colon 20.4% | HCC-2998 colon 104% | KM12 colon 44.3%

C=CCCCCOc1cccc(/C=C2\N=C3SCCCN3C2=O)c1
active: T-47D breast -2.85%
inactive: SR leukemia 125% | RPMI-8226 leukemia 103% | OVCAR-8 ovarian 101% | OVCAR-5 ovarian 106% | SK-OV-3 ovarian 97.7% | IGROV1 ovarian 88.6% | OVCAR-3 ovarian 107% | HS 578T breast 112% | NCI/ADR-RES ovarian 95.6% | BT-549 breast 94.4% | MDA-MB-435 melanoma 106% | SW-620 colon 103% | MCF7 breast 88.9% | HCT-116 colon 86.2% | HCC-2998 colon 100% | KM12 colon 98.4%

C(=Nc1ccc(-c2ccc(N=Cc3ccccc3)cc2)cc1)c1ccccc1
inactive: SR leukemia 86.3% | RPMI-8226 leukemia 103% | OVCAR-8 ovarian 109% | OVCAR-5 ovarian 116% | SK-OV-3 ovarian 103% | IGROV1 ovarian 87.6% | OVCAR-3 ovarian 111% | HS 578T breast 82.1% | NCI/ADR-RES ovarian 101% | T-47D breast 107% | BT-549 breast 97.5% | MDA-MB-435 melanoma 107% | SW-620 colon 106% | MCF7 breast 89.9% | HCT-116 colon 100% | HCC-2998 colon 110% | KM12 colon 107%

C=C(C)[C@@H]1CC[C@]2(C(=O)O)CC[C@]3(C)[C@H](CC[C@@H]4[C@@]5(C)C[C@@H](CC#Cc6ccc(C(C)=O)s6)[C@H](O)C(C)(C)[C@@H]5CC[C@]43C)[C@@H]12
inactive: SR leukemia 78.3% | RPMI-8226 leukemia 40% | OVCAR-8 ovarian 38.4% | OVCAR-5 ovarian 98% | OVCAR-4 ovarian 33.6% | IGROV1 ovarian 89.1% | OVCAR-3 ovarian 58.4% | HS 578T breast 73.1% | NCI/ADR-RES ovarian 76.3% | T-47D breast 51.5% | BT-549 breast 53.1% | MDA-MB-435 melanoma 81.5% | MCF7 breast 55% | HCT-116 colon 26% | HCC-2998 colon 62.9% | KM12 colon 18.1%

Cc1ccc(OC2=C(C#N)C(=N)N3C(=NN2)Sc2c(C)ccc(C)c23)cc1
inactive: SR leukemia 98.2% | RPMI-8226 leukemia 105% | OVCAR-8 ovarian 104% | OVCAR-5 ovarian 128% | SK-OV-3 ovarian 96.2% | IGROV1 ovarian 87.7% | OVCAR-3 ovarian 117% | HS 578T breast 107% | NCI/ADR-RES ovarian 101% | T-47D breast 84.8% | BT-549 breast 105% | MDA-MB-435 melanoma 106% | SW-620 colon 102% | MCF7 breast 91% | HCT-116 colon 106% | HCC-2998 colon 106% | KM12 colon 106%

CC(=O)OC[C@H]1O[C@@H](n2c(=O)cc(N)[nH]c2=O)C(OC(C)=O)[C@@H]1OC(C)=O (stereo partly drawn)
inactive: SR leukemia 106% | RPMI-8226 leukemia 103% | OVCAR-8 ovarian 99.4% | OVCAR-5 ovarian 99.8% | SK-OV-3 ovarian 106% | IGROV1 ovarian 103% | OVCAR-3 ovarian 114% | HS 578T breast 95.7% | NCI/ADR-RES ovarian 103% | T-47D breast 96% | BT-549 breast 92.8% | MDA-MB-435 melanoma 101% | SW-620 colon 107% | MCF7 breast 94.9% | HCT-116 colon 103% | HCC-2998 colon 106% | KM12 colon 111%

O=C(CC(=O)c1ccccc1F)Nc1ccc([N+](=O)[O-])cc1
inactive: SR leukemia 77.7% | RPMI-8226 leukemia 68.4% | OVCAR-8 ovarian 97.4% | OVCAR-5 ovarian 104% | OVCAR-4 ovarian 92.8% | IGROV1 ovarian 97.9% | OVCAR-3 ovarian 109% | HS 578T breast 110% | NCI/ADR-RES ovarian 103% | T-47D breast 82.5% | BT-549 breast 89.7% | MDA-MB-435 melanoma 88.3% | MCF7 breast 81.3% | HCT-116 colon 90.5% | HCC-2998 colon 103% | KM12 colon 99.8%

NC(=O)N/N=C\c1ccc([N+](=O)[O-])o1
inactive: SR leukemia 96.1% | RPMI-8226 leukemia 86% | OVCAR-8 ovarian 97.6% | OVCAR-5 ovarian 103% | SK-OV-3 ovarian 114% | IGROV1 ovarian 105% | OVCAR-3 ovarian 109% | HS 578T breast 79.2% | NCI/ADR-RES ovarian 95.1% | T-47D breast 101% | BT-549 breast 106% | MDA-MB-435 melanoma 102% | SW-620 colon 96.9% | MCF7 breast 94.6% | HCT-116 colon 109% | HCC-2998 colon 104% | KM12 colon 98.1%

CC(C)(C)c1nn(-c2ccccc2)c2c1C(=O)CSC(c1ccccc1Cl)N2 (stereo not drawn)
active: SR leukemia -13.8% | NCI/ADR-RES ovarian 0.0963% | MDA-MB-435 melanoma -12.4%
inactive: RPMI-8226 leukemia 42.9% | OVCAR-8 ovarian 35.7% | OVCAR-5 ovarian 46.8% | OVCAR-4 ovarian 72.5% | IGROV1 ovarian 30.3% | OVCAR-3 ovarian 11.3% | HS 578T breast 47.5% | T-47D breast 29.3% | BT-549 breast 44.6% | SW-620 colon 37.1% | MCF7 breast 17.1% | HCT-116 colon 16.2% | HCC-2998 colon 24.9% | KM12 colon 32.5%

O=C(Nc1ccc(Cl)cc1)c1cc(-c2ccc(Cl)cc2)c2sc(=O)[nH]c2n1
active: SR leukemia 2% | RPMI-8226 leukemia -6.18% | OVCAR-8 ovarian 4.75% | OVCAR-3 ovarian 1.82% | HS 578T breast -14.4% | NCI/ADR-RES ovarian 5.64% | T-47D breast -22.8% | BT-549 breast 1.28% | MDA-MB-435 melanoma 7.39% | SW-620 colon 8.1% | MCF7 breast 0.758% | HCT-116 colon 0.269% | KM12 colon 4.21%
inactive: OVCAR-5 ovarian 32% | OVCAR-4 ovarian 13% | IGROV1 ovarian 28.1% | HCC-2998 colon 19.1%

C[Si](C)(C)C(c1ccccc1)c1ccccc1
inactive: SR leukemia 86.8% | RPMI-8226 leukemia 91.6% | OVCAR-8 ovarian 102% | OVCAR-5 ovarian 110% | OVCAR-4 ovarian 109% | IGROV1 ovarian 97.1% | OVCAR-3 ovarian 113% | HS 578T breast 98.9% | NCI/ADR-RES ovarian 98.9% | T-47D breast 91.4% | BT-549 breast 108% | MDA-MB-435 melanoma 92.1% | SW-620 colon 101% | MCF7 breast 106% | HCT-116 colon 97.7% | HCC-2998 colon 97.2% | KM12 colon 107%

CCOC(=O)c1ccc2c(c1)nc(-c1ccc(Cl)cc1)n2-c1cc(C(C)(C)C)[nH]n1
inactive: RPMI-8226 leukemia 75.6% | OVCAR-8 ovarian 70.1% | OVCAR-5 ovarian 60.5% | SK-OV-3 ovarian 18.9% | IGROV1 ovarian 42.3% | OVCAR-3 ovarian 13.5% | HS 578T breast 53.9% | T-47D breast 49.3% | BT-549 breast 16.8% | SW-620 colon 42.1% | HCC-2998 colon 56.1% | KM12 colon 29.9%
active: SR leukemia -22.3% | NCI/ADR-RES ovarian 4.4% | MDA-MB-435 melanoma -31.2% | MCF7 breast 9.39% | HCT-116 colon 8.57%
